Assay [1] can be described thus: qHTS assay to identify small molecule antagonists of the TGF-beta/Smad signaling pathway - cell viability counter screen (AID 1346824). Further: nearly all actives have a fitted effect of over 50% in size. Further: potency means the concentration at half of the fitted maximal effect. The gist of the method: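 SBE-bla HEK 293T cells, incubated overnight, then compound plus 0.25 ng/mL TGF-beta1 (stock added) for 5 hr at 37 C. Viability was read in the same wells by CellTiter-Glo luminescence after 30 min at room temperature.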
For orientation: Quantitative high-throughput screening tests each substance at several concentrations.

The nature of assay [2]: qHTS assay to identify small molecule agonists of the TGF-beta/Smad signaling pathway - cell viability counter screen (AID 1346829). Further: nearly all actives have a fitted effect of over 45% in size. Further: potency means the concentration at half of the fitted maximal effect. The gist of the method: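 Same-well cytotoxicity: CellTiter-Glo added after the 2 hr room-temperature beta-lactamase substrate step, luminescence measured 30 min later; cells had 5 hr of compound at 37 C.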
Assay [3] can be described thus: qHTS assay to identify small molecule agonists of the TGF-beta/Smad signaling pathway (AID 1346859; active means well fitted activation curve with a large enough effect in the signal ratio in the repeat runs, not every such curve was filed as active; the % refers to the signal ratio; further: series mostly up to about 77 µM). The gist of the method:
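Read-out: fluorescence at 460 and 530 nm (405 nm excitation) after a 2 hr room-temperature incubation with beta-lactamase FRET substrate. SBE-bla HEK 293T cells had been treated with test compounds for 5 hr at 37 C.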

The target of assay [4] is Thyrotropin-releasing hormone receptor (Homo sapiens) (UniProt P34981). Description: qHTS assay to identify small molecule antagonists of the thyrotropin-releasing hormone receptor (TRHR) signaling pathway (AID 1346877; active means well fitted inhibition curve with a large enough effect in the repeat runs, not every such curve was filed as active; further: potency means the concentration at half of the fitted maximal effect). In outline: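 Overnight-plated (18 h, 37 °C) HEK293 cells expressing TRHR were dye-loaded 2 h, treated with compound, then stimulated with TRH at 1 nM final. Fluorescence intensity was captured every second for 3 min.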
Chain of Thyrotropin-releasing hormone receptor (Homo sapiens) (P34981 whole entry, looked up): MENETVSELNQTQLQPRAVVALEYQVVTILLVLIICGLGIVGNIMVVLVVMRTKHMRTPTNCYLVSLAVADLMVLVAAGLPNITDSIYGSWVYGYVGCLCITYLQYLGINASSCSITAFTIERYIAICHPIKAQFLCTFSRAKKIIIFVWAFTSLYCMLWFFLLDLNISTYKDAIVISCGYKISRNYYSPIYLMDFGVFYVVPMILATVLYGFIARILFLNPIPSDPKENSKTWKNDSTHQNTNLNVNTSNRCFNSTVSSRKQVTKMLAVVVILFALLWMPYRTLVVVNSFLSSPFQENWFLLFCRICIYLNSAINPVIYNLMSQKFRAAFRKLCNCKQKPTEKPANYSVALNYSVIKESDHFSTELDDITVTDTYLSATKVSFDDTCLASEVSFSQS

Assay [5] shares this target. Description: qHTS assay to identify small molecule agonists of the thyrotropin-releasing hormone receptor (TRHR) signaling pathway (AID 1346891; calls by dose curve; further: potency means the concentration at half of the fitted maximal effect;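 on activation: HEK293 cells expressing TRHR with calcium dye readout; series mostly up to about 58 µM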). In outline:
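HEK293/TRHR cells, 1500 per well, 18 h 37 °C; Ca dye 2 h 37 °C; pin-tool compound addition (agonist mode); kinetic fluorescence 3 min, 1 s reads; 15 concentrations, triplicate.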

Assay [6] in a line: qHTS assay to identify small molecule antagonists of the progesterone receptor (PR) signaling pathway - cell viability counter screen (AID 1346798). Further: nearly all actives have a fitted effect of over 50% in size. Further: potency means the concentration at half of the fitted maximal effect. In outline: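 Luminescence readout (CellTiter-Glo, 30 min, RT) of viability in PR-UAS-bla HEK293T cells exposed to compound and R5020 agonist for 16 hr at 37C, 5% CO2; run in the same wells as the beta-lactamase reporter read.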

Assay [7] can be described thus: Human pregnane X receptor (PXR) small molecule agonists, qHTS cell viability counter screen (AID 1346977). Further: nearly all actives have a fitted effect of over 50% in size. Further: potency means the concentration at half of the fitted maximal effect. In outline: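 Fluorescence read-out (CellTiter-Fluor) of viability in PXR-Luc HepG2 cells, multiplexed with the luciferase agonist read. Compounds in DMSO added after 5hr plating; 24hr total exposure at 37C, 5% CO2.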
Assay [8] concerns the target Progesterone receptor (Homo sapiens) (UniProt P06401). Description: qHTS assay to identify small molecule antagonists of the progesterone receptor (PR) signaling pathway (AID 1346795; active means well fitted inhibition curve with a large enough effect in the signal ratio in the repeat runs, not every such curve was filed as active; the % refers to the signal ratio; further: potency means the concentration at half of the fitted maximal effect). The gist of the method:
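Beta-lactamase reporter, HEK293T PR-UAS-bla line; 2% charcoal-stripped FBS; 6 hr pre-incubation, 37C/5% CO2. Compound + R5020 1 nM final, 16 hr. LiveBLAzer B/G FRET substrate, 2 hr RT; fluorescence intensity read.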

Assay [9] is described as follows: qHTS assay to identify small molecule agonists of the progesterone receptor (PR) signaling pathway - cell viability counter screen (AID 1346799; calls by dose curve; further: nearly all actives have a fitted effect of over 45% in size; further: potency means the concentration at half of the fitted maximal effect). In outline: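 HEK293T PR-UAS-bla, 3,000 cells/well, 2% charcoal-stripped FBS; 6 h settle, compound 16 h at 37C/5% CO2; LiveBLAzer 2 h RT, then CellTiter-Glo 30 min RT, luminescence read.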

Structures are written as SMILES. Where “and” joins values, the source holds several entries; their conditions need not be identical. Identical values can stand only once. Inconclusive results are not listed. Calls of active or inactive are those of the source. Unless noted, the call rests on the fitted dose curve; in most records, active means well fitted curve in the direction sought with a large enough effect in the repeat runs; inconclusive means weak or mixed curves; inactive means no such curve, though single readings can be large; an effect the other way counts as inactive or inconclusive.

We go through 23 molecules from PubChem BioAssay (Tox21).

Chain of Progesterone receptor (Homo sapiens) (P06401 whole entry, looked up): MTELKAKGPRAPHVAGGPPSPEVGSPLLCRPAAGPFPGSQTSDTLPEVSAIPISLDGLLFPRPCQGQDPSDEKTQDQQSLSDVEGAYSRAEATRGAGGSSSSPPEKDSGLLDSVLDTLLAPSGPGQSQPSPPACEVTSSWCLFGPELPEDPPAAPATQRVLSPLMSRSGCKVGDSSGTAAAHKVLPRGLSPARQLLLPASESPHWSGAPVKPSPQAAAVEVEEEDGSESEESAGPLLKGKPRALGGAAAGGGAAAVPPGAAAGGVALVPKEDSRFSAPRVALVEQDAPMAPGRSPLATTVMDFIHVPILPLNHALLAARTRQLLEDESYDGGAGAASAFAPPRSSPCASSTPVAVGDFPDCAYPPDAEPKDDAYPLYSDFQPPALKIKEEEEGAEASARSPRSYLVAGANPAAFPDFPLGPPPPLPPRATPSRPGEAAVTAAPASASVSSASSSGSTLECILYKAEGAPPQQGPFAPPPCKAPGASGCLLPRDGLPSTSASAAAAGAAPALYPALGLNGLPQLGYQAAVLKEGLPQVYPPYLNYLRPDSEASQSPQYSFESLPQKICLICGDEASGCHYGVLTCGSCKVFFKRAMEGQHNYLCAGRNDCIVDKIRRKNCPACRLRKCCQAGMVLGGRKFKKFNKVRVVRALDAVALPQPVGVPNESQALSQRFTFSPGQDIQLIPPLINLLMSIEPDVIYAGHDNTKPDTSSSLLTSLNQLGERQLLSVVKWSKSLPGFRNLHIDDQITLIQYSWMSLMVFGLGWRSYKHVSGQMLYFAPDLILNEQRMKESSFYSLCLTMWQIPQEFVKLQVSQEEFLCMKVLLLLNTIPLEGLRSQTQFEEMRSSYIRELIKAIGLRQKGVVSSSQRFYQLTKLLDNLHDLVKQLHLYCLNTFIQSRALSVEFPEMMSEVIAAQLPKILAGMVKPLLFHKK

As for `Nc1ccc(N=Nc2ccccc2)cc1`, the Potency result in assay [1], in assay [2], in assay [4] and in assay [5] was “inactive” throughout. The outcome in assay [3] was inactive.

For `CC(C)[C@@H](Nc1ccc(C(F)(F)F)cc1Cl)C(=O)OC(C#N)c1cccc(Oc2ccccc2)c1` (some centres not stated), the Potency result in assay [6] and in assay [7] was “inactive” each time. Moreover, the molecule was classed as inactive in [3].

Regarding `CC#C[C@]1(O)CC[C@H]2[C@@H]3C[C@H](C)C4=CC(=O)CC[C@]4(C)[C@H]3CC[C@@]21C`, the Potency result in [8], in assay [2], in [4], in [5] and in [7] was “inactive” in each case. Moreover, the result in assay [3] was inactive.

Regarding `O=C(N[C@@H]1N=C(c2ccccc2F)c2cccc3c2N(CC3)C1=O)c1cc2ccccc2[nH]1`, the Potency entry in [6], in assay [9], in [1], in [2] and in assay [7] was “inactive” each time. Besides, the molecule was called inactive in [3]. For the same molecule, the Potency in assay [5] is 12 µM (active).

For the molecule `[O]=[Cr](=[O])([OH])[O][Cr](=[O])(=[O])[OH]`, the Potency entry in assay [6] was “inactive”. The Potency in assay [2] was 24.8 µM (active) and 24.5 µM (active); in [7], 8.71 µM (active) and 6.1 µM (active). Further, the molecule was called inactive in assay [3].

For `N#Cc1c2ccccc2cc2ccccc12`, the Potency entry in assay [6], in assay [1], in [2] and in [7] was “inactive” in each case.

For the molecule `N#CC(C#N)=NNc1cccc(Cl)c1`, the Potency in [8] is 13.7 µM (active); in [7], 3.86 µM (active). Also, the Potency entry in assay [4] and in [5] was “inactive” each time.

Take `CC(Cc1ccccc1)N(C)Cc1ccco1` (configuration not stated): the Potency result in [6], in [9], in assay [1], in assay [2], in [4] and in assay [5] was “inactive” each time. The Potency result in [7] was “inactive”. The outcome in [3] was inactive.

Consider `CCCCCCC[CH2][Sn]([Cl])([Cl])[CH2]CCCCCCC`, for which the Potency entry in [1], in assay [4] and in assay [5] was “inactive” each time. The molecule was classed as inactive in assay [3].

As to `COC(=O)/C=C(\C)OP(=O)(OC)OC`, the Potency entry in assay [6], in [9], in [2], in assay [4], in [5] and in assay [7] was “inactive” each time. In addition, the outcome in assay [3] was inactive.

With `COP(=S)(OC)Oc1nc(Cl)c(Cl)cc1Cl`, the Potency entry in assay [1], in assay [2], in assay [4], in assay [5] and in [7] was “inactive” throughout. In assay [3], the molecule was classed as inactive.

In the case of `CC(O)C(=O)[O][Hg][c]1ccccc1` (configuration not stated), the Potency is 4.86 µM (active) in assay [6], 4.86 µM (active) in [9], 9.77 µM (active) in [1] and 1.93 µM (active) in [7].

Consider `CCCCn1cc[n+](C)c1` (tested in a mixture with another compound), for which the Potency entry in [6], in assay [9], in [1] and in assay [7] was “inactive” in each case. For the same molecule, in assay [3], the outcome was inactive.

In the case of `CCC[CH2][Sn]([CH2]CCC)([O]C(C)=O)[O]C(C)=O`, the results for the Potency in assay [8] and in assay [7] were 0.195 µM (active) and 27.6 µM (active), respectively.

As for `N#Cc1sc2c(=O)c3ccccc3c(=O)c=2sc1C#N`, the Potency was 30.6 µM (active) in [6], 38.9 µM (active) in [2] and 9.69 µM (active) in assay [7]. Besides, the Potency result in [5] was “inactive”.

Regarding `Cc1ccc([N+](=O)[O-])[c]2c1[O][Hg]2`, the figures for the Potency in assay [6], in [9] and in [7] were 4.22 µM (active), 5.31 µM (active) and 6.68 µM (active), respectively. Also, in assay [3], the molecule was classed as inactive.

In the case of `CN(C)c1ccc(N)cc1`, the Potency entry in assay [6], in [1], in [4] and in [5] was “inactive” in each case. In addition, the call in assay [3] was inactive. Also, the Potency in [7] was 42.2 µM (active).

In the case of `Oc1cccc(Cl)c1Cl`, the Potency in [9] is 27.4 µM (active). In addition, the Potency entry in [1], in assay [4], in assay [5] and in assay [7] was “inactive” throughout. Besides, the molecule was classed as inactive in [3].

Turning to `CCCCn1cc[n+](C)c1.[Cl][Fe-]([Cl])([Cl])[Cl]`, the Potency result in assay [6], in [2] and in assay [7] was “inactive” in each case. In addition, the outcome in [3] was inactive.

Consider `CC(=O)[O][Pb]([c]1ccccc1)([c]1ccccc1)[c]1ccccc1`, for which the Potency in [6] is 4.33 µM (active); in [1], 4.9 µM (active); in assay [2], 4.36 µM (active); in [7], 4.33 µM (active).

For the molecule `O=[N+]([O-])c1cc(C(F)(F)F)c(Cl)c([N+](=O)[O-])c1Nc1ncc(C(F)(F)F)cc1Cl`, the Potency in assay [6] is 24.3 µM (active); in [9], 27.3 µM (active); in [1], 30.9 µM (active); in assay [2], 43.6 µM (active); in assay [4] it was 15.1 µM (active); in assay [7] it was 17.2 µM (active). In addition, the Potency result in assay [5] was “inactive”.

In the case of `O.O.O.O.O.O.O.O=S(=O)([O-])[O-].[Co+2]`, the Potency result in assay [2] and in [7] was “inactive” throughout. For the same molecule, in [3], the call was inactive.

Turning to `Fc1ccc(C(OCCN2CCN(CCCc3ccccc3)CC2)c2ccc(F)cc2)cc1`, the Potency is 23.9 µM (active) in [2] and 16.8 µM (active) in [7]. Moreover, the result in assay [3] was inactive. Moreover, the Potency result in assay [4] and in [5] was “inactive” in each case.
